Several values for one entry are separate records, joined by “and”; a condition that tells them apart may be missing. Equal values may be shown once. Inconclusive results are not listed. Where a structure was tested more than once in an assay, its records may differ in their call. Activity calls are given as the source filed them. How the source made its calls: active means hit-call score of the fitted dose curve at least 0.9, where 1 is the maximum; inconclusive means response in the unintended direction; inactive means score below 0.9.

A word on the AC50: it is the concentration giving half of the maximal activity seen.

Chain of human Constitutive Androstane Receptor (CAR), NR1I3 (gene 9970) (Q14994 whole entry, looked up): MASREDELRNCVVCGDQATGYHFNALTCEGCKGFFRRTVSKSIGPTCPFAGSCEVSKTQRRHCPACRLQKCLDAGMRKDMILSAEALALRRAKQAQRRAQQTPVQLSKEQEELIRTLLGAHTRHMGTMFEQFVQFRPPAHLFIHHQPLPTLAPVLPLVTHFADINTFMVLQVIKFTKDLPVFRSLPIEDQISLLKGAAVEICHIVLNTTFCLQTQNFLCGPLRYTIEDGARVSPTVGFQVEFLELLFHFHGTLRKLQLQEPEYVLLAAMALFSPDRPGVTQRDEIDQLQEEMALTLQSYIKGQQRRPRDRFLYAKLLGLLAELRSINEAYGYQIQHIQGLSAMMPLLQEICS
Chain of chimpanzee Androgen Receptor (AR), AR (gene 747460) (O97775 whole entry, looked up): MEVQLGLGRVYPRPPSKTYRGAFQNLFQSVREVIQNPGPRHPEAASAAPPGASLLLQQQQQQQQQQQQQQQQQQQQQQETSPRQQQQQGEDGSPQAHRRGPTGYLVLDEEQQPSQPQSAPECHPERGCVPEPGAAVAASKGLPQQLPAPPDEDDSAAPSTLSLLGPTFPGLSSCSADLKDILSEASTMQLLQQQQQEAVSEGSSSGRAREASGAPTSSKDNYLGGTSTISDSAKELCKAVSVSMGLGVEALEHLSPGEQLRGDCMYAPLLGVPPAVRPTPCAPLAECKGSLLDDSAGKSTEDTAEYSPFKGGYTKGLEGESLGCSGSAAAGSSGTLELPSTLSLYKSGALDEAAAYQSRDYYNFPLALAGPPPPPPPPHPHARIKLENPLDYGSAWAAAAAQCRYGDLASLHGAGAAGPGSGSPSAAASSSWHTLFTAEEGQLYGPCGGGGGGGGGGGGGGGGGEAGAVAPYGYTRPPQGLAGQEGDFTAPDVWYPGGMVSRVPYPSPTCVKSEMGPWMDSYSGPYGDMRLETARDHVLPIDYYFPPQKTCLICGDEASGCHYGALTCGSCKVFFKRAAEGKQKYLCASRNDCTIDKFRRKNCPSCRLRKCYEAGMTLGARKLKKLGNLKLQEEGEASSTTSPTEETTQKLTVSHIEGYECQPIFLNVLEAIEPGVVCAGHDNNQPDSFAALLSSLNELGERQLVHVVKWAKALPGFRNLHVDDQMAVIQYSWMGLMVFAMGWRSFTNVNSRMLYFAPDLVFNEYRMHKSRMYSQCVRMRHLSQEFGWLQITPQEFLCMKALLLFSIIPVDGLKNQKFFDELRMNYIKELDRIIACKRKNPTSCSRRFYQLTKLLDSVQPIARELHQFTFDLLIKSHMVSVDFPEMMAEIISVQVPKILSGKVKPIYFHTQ
Chain of bovine Estrogen Receptor (ER), ESR1 (gene 407238) (P49884 whole entry, looked up): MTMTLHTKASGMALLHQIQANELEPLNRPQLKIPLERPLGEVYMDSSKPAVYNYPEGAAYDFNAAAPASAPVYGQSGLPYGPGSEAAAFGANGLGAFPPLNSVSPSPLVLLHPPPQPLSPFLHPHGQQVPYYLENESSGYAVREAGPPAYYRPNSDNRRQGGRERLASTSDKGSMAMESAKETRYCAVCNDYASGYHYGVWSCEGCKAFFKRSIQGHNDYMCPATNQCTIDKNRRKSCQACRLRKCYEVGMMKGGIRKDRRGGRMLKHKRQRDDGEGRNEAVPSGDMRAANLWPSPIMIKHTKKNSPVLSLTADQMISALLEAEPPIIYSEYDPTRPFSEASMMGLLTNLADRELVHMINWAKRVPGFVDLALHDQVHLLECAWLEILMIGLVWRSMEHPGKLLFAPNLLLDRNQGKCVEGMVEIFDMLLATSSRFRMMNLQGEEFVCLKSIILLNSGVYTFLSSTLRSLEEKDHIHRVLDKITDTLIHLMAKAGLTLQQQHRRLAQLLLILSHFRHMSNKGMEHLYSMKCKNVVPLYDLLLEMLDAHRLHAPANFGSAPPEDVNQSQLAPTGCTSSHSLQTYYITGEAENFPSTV

One experiment has as its system NCBI gene 100848466. The experiment is described as follows: NVS_NR_bPR: NovaScreen (NVS) Nuclear Receptor Binding Assay for bovine Progextron Receptor (PR) (AID 2283343).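 On AC50: actives lower bound radioligand signal below DMSO meaning displacement of the label.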 The essentials:
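Membranes from bovine uterus; radiolabelled ligand plus test chemical; 18 h; scintillation read-out. Activity = signal loss vs DMSO. Primary: 25 uM, duplicate; secondary: concentration series.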
With `CC(=O)S[C@@H]1CC2=CC(=O)CC[C@]2(C)[C@H]2CC[C@@]3(C)[C@@H](CC[C@@]34CCC(=O)O4)[C@H]12`, the AC50 is 1530 nM (active).
With `C[C@]12C[C@H](O)[C@H]3[C@@H](CCC4=CC(=O)CC[C@@]43C)[C@@H]1CC[C@@H]2C(=O)CO`, the AC50 is 875 nM (active).
Consider `CC(C)CCCCCCc1ccc(O)cc1`, for which the call was inactive.
Regarding `O=C(c1ccc(O)cc1O)c1ccc(O)cc1O`, the half-maximal activity concentration (AC50) is 16400 nM (active).

In another experiment the target is human Constitutive Androstane Receptor (CAR), NR1I3 (gene 9970) (UniProt Q14994). The experiment is described as follows: NVS_NR_hCAR_Antagonist: NovaScreen (NVS) Nuclear Receptor Binding Assay for human Constitutive Androstane Receptor Antagonism (CAR) (AID 2283344). The essentials:
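Cell-free TR-FRET binding read 1 h after dosing, antagonist mode; loss of signal versus DMSO baseline. Primary screen in duplicate at a single 25 uM; actives retested in concentration series.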
In the case of `COC(=O)c1ccc(CNS(C)(=O)=O)cc1S(=O)(=O)NC(=O)Nc1nc(OC)cc(OC)n1`, the result was inactive.
Consider `CCOC(=O)[C@H](C)Oc1ccc(Oc2nc3ccc(Cl)cc3o2)cc1`, for which the AC50 is 182 nM (active).
`CCCOC(=O)c1ccc(C(=O)OCCC)nc1`: the call was inactive.
`O=C(O)C1(C(=O)Nc2ccc(Cl)cc2Cl)CC1`: the half-maximal activity concentration (AC50) was 9080 nM (active).
With `CCC(O)=C1C(=O)CC(C(=O)O)CC1=O` (stereo unspecified), the compound was classed as inactive.
On the same count and under the same terms, as for `CCOC(=O)NCCOc1ccc(Oc2ccccc2)cc1`, the entry is “inactive”.

In the next experiment the target is bovine Estrogen Receptor (ER), ESR1 (gene 407238) (UniProt P49884). The experiment is described as follows: NVS_NR_bER: NovaScreen (NVS) Nuclear Receptor Binding Assay for bovine Estrogen Receptor (ER) (AID 2283345).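 Further: actives lower the bound radioligand count which means they displace the ER ligand.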 The method in brief:
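Bovine uterine membranes; tritiated or iodinated radioligand; competitive displacement; 18 h; scintillation read; DMSO negative control; 25 uM duplicates, then concentration series for actives.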
Turning to `CC(=O)S[C@@H]1CC2=CC(=O)CC[C@]2(C)[C@H]2CC[C@@]3(C)[C@@H](CC[C@@]34CCC(=O)O4)[C@H]12`, the outcome was inactive.
Still for that read-out and setting: as for `CCCCOC(=O)C(C)Oc1ccc(Oc2ccc(C(F)(F)F)cn2)cc1` (stereo unspecified), the entry is “inactive”.
Still for that read-out and setting: as for `C[C@]12C[C@H](O)[C@H]3[C@@H](CCC4=CC(=O)CC[C@@]43C)[C@@H]1CC[C@@H]2C(=O)CO`, the entry is “inactive”; as for `O=C(c1ccccc1)C1CCCCC1`, “inactive”.
Same read-out and setting: as for `COc1c(Cl)ccc(Cl)c1C(=O)O`, the entry is “inactive”; as for `COCCO`, “inactive”.
Turning to `CC(C)CCCCCCc1ccc(O)cc1`, the AC50 is 16.7 µM (active) [middle of 4 runs].
Consider `CCOC(=O)c1ccc(O)cc1`, for which the compound was called inactive.
The same measure, in the same setting: next, `CCOC(=O)C(C)Oc1ccc(Oc2cnc3cc(Cl)ccc3n2)cc1` (stereo unspecified): “inactive”.

The next experiment deals with chimpanzee Androgen Receptor (AR), AR (gene 747460) (UniProt O97775). Briefly: NVS_NR_cAR: NovaScreen (NVS) Nuclear Receptor Binding Assay for chimpanzee Androgen Receptor (AR) (AID 2283346).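 Further: radioligand displacement from AR measured by scintillation counting in a cell-free assay; a loss of bound radioligand signal versus DMSO counts as binding.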 The essentials:
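Cell-free competition binding with insect-cell (Sf9/Sf21) extracted chimpanzee AR; scintillation signal from lysate at 72 h. Screened in duplicate at 25 uM, then concentration-response for actives; fitting relative to DMSO.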
For `CC(=O)S[C@@H]1CC2=CC(=O)CC[C@]2(C)[C@H]2CC[C@@]3(C)[C@@H](CC[C@@]34CCC(=O)O4)[C@H]12`, the concentration at half-maximal activity (AC50) is 6.35 nM (active) and 29.2 nM (active).
Still for that read-out and setting: next, `C[C@]12C[C@H](O)[C@H]3[C@@H](CCC4=CC(=O)CC[C@@]43C)[C@@H]1CC[C@@H]2C(=O)CO`: 4.56 µM (active); `CSC(=O)c1cccc2nnsc12`: 1.02 µM (active).
As to `CCOC(=O)c1ccc(O)cc1`, the compound was classed as inactive.
Consider `O=C(c1ccc(O)cc1O)c1ccc(O)cc1O`, for which the concentration at half-maximal activity (AC50) was 2.73 µM (active).

For another experiment, the target named is Estrogen receptor (Homo sapiens) (UniProt P03372). Briefly: NVS_NR_hER: NovaScreen (NVS) Nuclear Receptor Binding Assay for human Estrogen Receptor (ER) (AID 2283348). The essentials: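 Scintillation signal from bound radioligand was measured 18 hours after chemical addition to cell-free MCF7 protein extracts, with DMSO as baseline. Activity was scored as signal loss; compounds ran first at 25 uM in duplicate.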
Chain of Estrogen receptor (Homo sapiens) (P03372 whole entry, looked up): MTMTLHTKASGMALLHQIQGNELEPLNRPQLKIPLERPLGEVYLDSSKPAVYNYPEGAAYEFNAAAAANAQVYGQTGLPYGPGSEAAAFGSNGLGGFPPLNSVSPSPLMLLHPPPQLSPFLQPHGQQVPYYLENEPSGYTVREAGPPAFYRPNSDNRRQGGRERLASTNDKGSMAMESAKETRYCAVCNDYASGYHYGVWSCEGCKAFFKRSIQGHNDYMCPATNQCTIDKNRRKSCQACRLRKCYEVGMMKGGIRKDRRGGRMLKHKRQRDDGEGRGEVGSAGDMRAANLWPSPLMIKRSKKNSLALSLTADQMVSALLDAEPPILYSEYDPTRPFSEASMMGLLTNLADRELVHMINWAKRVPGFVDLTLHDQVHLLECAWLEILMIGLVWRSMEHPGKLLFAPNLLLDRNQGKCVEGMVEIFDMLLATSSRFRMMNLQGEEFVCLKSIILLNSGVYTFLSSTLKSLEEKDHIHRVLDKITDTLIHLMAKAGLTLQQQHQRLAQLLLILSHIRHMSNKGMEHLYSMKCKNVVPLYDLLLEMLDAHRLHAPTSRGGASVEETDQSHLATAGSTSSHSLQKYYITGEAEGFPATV
`CC(=O)S[C@@H]1CC2=CC(=O)CC[C@]2(C)[C@H]2CC[C@@]3(C)[C@@H](CC[C@@]34CCC(=O)O4)[C@H]12`: the call was inactive.
On the same count and under the same terms, next, `C[C@]12C[C@H](O)[C@H]3[C@@H](CCC4=CC(=O)CC[C@@]43C)[C@@H]1CC[C@@H]2C(=O)CO`: “inactive”.
Same read-out and setting: next, `O=C(c1ccccc1)C1CCCCC1`: “inactive”.
The same measure, in the same setting: as for `COc1c(Cl)ccc(Cl)c1C(=O)O`, the entry is “inactive”; as for `COC(=O)c1ccc(CNS(C)(=O)=O)cc1S(=O)(=O)NC(=O)Nc1nc(OC)cc(OC)n1`, “inactive”.
With `O=C(O)c1ccccc1`, the result was inactive.
For the compound `CCOC(=O)c1ccc(O)cc1`, the AC50 was 10.5 µM (active) and 4.61 µM (active); the compound was classed as inactive.
Turning to `O=C(c1ccc(O)cc1O)c1ccc(O)cc1O`, the AC50 was 59.6 nM (active) [middle of 4 runs].
Turning to `CCOC(=O)C(C)Oc1ccc(Oc2cnc3cc(Cl)ccc3n2)cc1` (stereo unspecified), the compound was classed as inactive.

A further experiment has the same target. The experiment is described as follows: OT_ER_ERaERa_1440: Odyssey Thera (OT) 24-hour HEK293T Protein-Complementation Assay for Estrogen Receptor-alpha/-alpha Homodimer (AID 2283349).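 Further: hits raise fluorescence above DMSO for agonists and antagonists alike.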 The essentials: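 Protein-fragment complementation between two human ERα ligand-binding domains (aa 310-547) in stably transfected HEK293T cells was monitored after 24 h treatment, using fluorescence intensity relative to vehicle controls.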
`CC(=O)S[C@@H]1CC2=CC(=O)CC[C@]2(C)[C@H]2CC[C@@]3(C)[C@@H](CC[C@@]34CCC(=O)O4)[C@H]12`: the outcome was inactive.
Same read-out and setting: next, `CCCCOC(=O)C(C)Oc1ccc(Oc2ccc(C(F)(F)F)cn2)cc1` (stereo unspecified): “inactive”; `C[C@]12C[C@H](O)[C@H]3[C@@H](CCC4=CC(=O)CC[C@@]43C)[C@@H]1CC[C@@H]2C(=O)CO`: “inactive”; `O=C(c1ccccc1)C1CCCCC1`: “inactive”.
Still for that read-out and setting: as for `COc1c(Cl)ccc(Cl)c1C(=O)O`, the entry is “inactive”.
The same measure, in the same setting: next, `CCSC(=O)N(CC(C)C)CC(C)C`: “inactive”.
Regarding `COCCO`, the outcome was inactive.
With `CCN(Cc1c(F)cccc1Cl)c1c([N+](=O)[O-])cc(C(F)(F)F)cc1[N+](=O)[O-]`, the AC50 was 15.2 µM (active).
`c1ccc2[nH]c(-c3cscn3)nc2c1`: the compound was classed as inactive.
As to `CCCOC(=O)c1ccc(C(=O)OCCC)nc1`, the compound was classed as inactive.
Regarding `O=C(O)c1ccccc1`, the call was inactive.
Still for that read-out and setting: next, `O=C(O)C1(C(=O)Nc2ccc(Cl)cc2Cl)CC1`: “inactive”; `OB(O)O`: “inactive”; `CSC(=O)c1cccc2nnsc12`: “inactive”.
On the same count and under the same terms, next, `CCOC(=O)NCCOc1ccc(Oc2ccccc2)cc1`: “inactive”.
For `CC(C)CCCCCCc1ccc(O)cc1`, the AC50 was 2.42 µM (active).
Take `CCOC(=O)c1ccc(O)cc1`: the AC50 is 47 µM (active) and 52.6 µM (active) and 67.5 µM (active); the compound was called inactive.
Turning to `O=C(Nc1ccc([N+](=O)[O-])cc1Cl)c1cc(Cl)ccc1O`, the result was inactive.
Same read-out and setting: as for `CCCN(CCC)c1c([N+](=O)[O-])cc(C(F)(F)F)c(N)c1[N+](=O)[O-]`, the entry is “inactive”.
Take `O=C(c1ccc(O)cc1O)c1ccc(O)cc1O`: the AC50 is 7.6 µM (active) and 7.51 µM (active) and 9.91 µM (active).
On to `CCOC(=O)C(C)Oc1ccc(Oc2cnc3cc(Cl)ccc3n2)cc1` (stereo unspecified), for which the result was inactive.
